# The list is not random: actives were taken first. Their share in the collection is about 5.3%.
# Vaccinia mCherry: inhibitors of vaccinia virus infection (mCherry reporter signal) | Vaccinia virus mCherry reporter infection, fluorescence | Potency, µM (highest dose often 36.5 µM), without a hit: top-dose activity change, negative = inhibition, most hits filed as inhibitors | 310,000 compounds, 0.63% hits | AID 720579; calls by dose curve; tested in A549 cells; further: nearly all actives have a fitted effect of over 35% in size
# LASV entry inh: blocks Lassa virus binding to or entry into cells. 300,000 compounds, 1.2% hits. Lassa virus pseudotype entry inhibition, cell reporter. Potency, µM (highest dose often 37.9 µM), for inactives: top-dose activity change, negative = inhibition, most hits filed as inhibitors; calls by dose curve; tested in HEK293 cells; further: nearly all actives have a fitted effect of over 50% in size
# HCV inh: inhibitors of hepatitis C virus infection. Huh7.5.1 HCVcc-Cre infection, luciferase reporter, 44 h. Potency, µM (titrated, usually from 41.8 µM), without a hit: top-dose activity change, negative = inhibition, most hits filed as inhibitors. 340,000 compounds, 3.4% hits. AID 651820; active means well fitted inhibition curve with a large enough effect; inconclusive means small, poorly fitted or top-dose-only effect, or another doubt; inactive means no such curve, though single readings can be large or run the other way
#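 Luciferase read-out (15 sec integration) after a 15 min room-temperature substrate step quantifies HCVcc-Cre infection. Cells, 1,000 per well, had compound added 4 h post-plating, then virus at ~0.5 moi, and were cultured 44 h.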
# FMDV antiviral: blocks foot and mouth disease virus; FMDV antiviral cell-based qHTS; Potency, µM (series often up to 57.9 µM), for inactives: top-dose activity change, negative = inhibition, actives largely listed as inhibitors; 410,000 compounds, 1.2% hits; AID 1159524; calls by dose curve; tested in HEK293T cells; further: read-out not given here; nearly all actives have a fitted effect of over 45% in size
# VACV Venus inh: inhibitors of vaccinia virus (Venus reporter) | Potency, µM (top dose mostly 36.5 µM), for the others: at the highest dose activity change, negative = inhibition, actives largely listed as inhibitors | Vaccinia virus Venus reporter expression, fluorescence | 330,000 compounds, 0.46% hits | AID 720580; calls by dose curve; tested in A549 cells; further: nearly all actives have a fitted effect of over 30% in size
# Marburg entry inh: blocks Marburg virus binding to or entry into cells; 300,000 compounds, 1.8% hits; AID 540276; Marburg virus pseudotyped entry inhibition, cell reporter; Potency, µM (titrated, usually from 37.8 µM), for the others: at the top dose activity change, negative = inhibition, most hits filed as inhibitors; calls by dose curve; tested in HEK293 cells
# Numbers without * were called inactive; i = inactive; u = inconclusive; x = no result shown; [ ] = another dose, or the depositor's remark. On the % scale 0 is the no-effect control and ±100 the full control effect; potency means the concentration at half of the fitted maximal effect.
SMILES,Vaccinia mCherry,LASV entry inh,HCV inh,FMDV antiviral,VACV Venus inh,Marburg entry inh
Cc1ccc2c(c1)c1ccc3c(c1n2C)C(=O)C=CC3=O,x,x,11µM*,32µM*,x,x
CCc1ccc(CNC(=O)c2ccc(CSc3nc4ccncc4n3Cc3ccccc3)cc2)cc1,-2%,x,x,-13%,-25%,u
NC(=O)[C@H]1CC2(CC(c3cccc(NC(=O)COc4ccc(Cl)cc4)c3)=NO2)CN1C(=O)c1ccc(Cl)cc1 (stereo not given in full),11µM*,x,-30%,-28%,11µM*,x
Cc1nnc(-c2cccc(Br)c2)c2cn(-c3ccc(Br)cc3)nc12,-7%,u,11µM*,u,u,u
O=C(/C=C\c1ccc2c(c1)OCO2)NC1CC(=O)N(c2ccc(Cl)cc2)C1 (stereo not given),-7%,6%[46.1 µM],x,-15%,-8%,x
O=C(Nc1nc(-c2ccccn2)cs1)c1cc2ccccc2o1,-11%,u,u,5%,-4%,u
CCCCNc1nc2ccccc2c2nc(-c3ccccc3)nn12,-9%,x,x,-9%,3%,u
COc1ccc2ccccc2c1CN1CCC2(CCC(CNC(=O)c3ccccc3)O2)CC1 (stereo not given),i,x,x,-18%,-9%,x
NC(N)=N/N=C/c1ccccc1Cl,u,x,-11%,-19%,-14%,x
COc1ccc2nc(/N=C\N(C)C)sc2c1,x,3%,1%,53%,x,-1%
COc1ccc(Nc2ncnc3c2cnn3Cc2ccc(C)cc2)cc1,u,u,11µM*,28µM*,-22%,u
Fc1ccc(N2CCN(Cc3ccccn3)CC2)cc1,i,17%[46.1 µM],9%,-3%,-2%,20%[46.1 µM]
C=C(C)COc1ccc(-c2n[nH]c(C)c2-c2ccc(OC)c(OC)c2)c(O)c1,u,0.63µM*,13µM*,u,u,u
C(CNC1C2CC3CC(C2)CC1C3)CN1CCOCC1 (stereo not given),x,x,-25%,-8%,x,x
O=C(c1ccc2c(Cl)c3c(nc2c1)CCCC3)N1CCN(c2ccccc2F)CC1,-7%,-11%[46.1 µM],x,-8%,-6%,1%[46.1 µM]
O=C(Nc1cc(C(=O)NC2CCOCC2)c2c(c1)ncn2C1CCCC1)c1ccccc1,-15%,x,x,-7%,-9%,x
CC(C)Sc1nc(-c2ccccc2)cc(=O)[nH]1,x,2%,-14%,-24%,x,7%
COc1cc(CNCc2cccs2)ccc1OCc1ccccc1,u,11%,u,x,-14%,-84%
COc1ccccc1-c1ccnc(-n2ncc(C(=O)NCCc3cccnc3)c2C)n1,-12%,x,x,0%,4%,x
CCc1ccccc1NC(=S)N(CCN(C)C)C(C)c1ccccn1 (stereo not given),x,13%,22µM*,-1%,x,-18%
Cc1nc2ccc(NC(=O)c3nn(CC(C)C)c(=O)c4ccccc34)cc2s1,u,9%,6%,-13%,-29%,17%
COc1ccc(NCc2nc3ccccc3n2CCOc2ccccc2)cc1,u,u,u,-24%,-29%,u
COc1ccc2sc3cccc(NCCN(C)C)c3c(=O)c2c1,3%,x,x,17%,-27%,x
CC1(C)Oc2ccc3ccc(=O)oc3c2/C(=C/Nc2ccccc2)C1=O,-1%,-27%,10µM*,u,7%,-18%
C=CS(=O)(=O)c1c2cc(OC)ccc2nc2ccc(OC)cc12,u,u,u,28µM*,u,u
SMILES,Vaccinia mCherry,LASV entry inh,HCV inh,FMDV antiviral,VACV Venus inh,Marburg entry inh
CN(C)C(=O)CCc1ccc2c3c([nH]c2c1)[C@]1(CCC2CCCC2)[C@@H](C(=O)N2CCOCC2)C[C@H](CC(=O)NCc2cccc(C(F)(F)F)c2)C(=O)N1CC3,-24%,x,25µM*,-24%,u,x
OC(CN1CCC(Cc2ccc(F)cc2)CC1)c1ccc(Cl)cc1 (stereo not given),x,u,x,-5%,x,7.1µM*
O=C(CN1CCCCC1)c1ccccc1,-13%,x,x,x,-7%,x
N#Cc1ccc(S(=O)(=O)N2CCC(C(=O)N3CCN(Cc4ccc5c(c4)OCO5)CC3)CC2)cc1,x,x,10µM*,u,x,x
O=C(CSc1nc2c(c(C(F)(F)F)n1)CCc1ccccc1-2)NCc1ccccc1,i,1%,-5%,-19%,-9%,u
Cc1ccc(S(=O)(=O)N/N=C\c2ccc([N+](=O)[O-])o2)cc1,-14%,-17%,13µM*,2%,-3%,-5%
CCN(CC)CCN(C(=O)c1ccc2c(c1)CCCC2)c1nc2ccc(C)cc2s1,-24%,u,u,u,-17%,10µM*
O=C(c1cc([N+](=O)[O-])cc([N+](=O)[O-])c1)N1CCCc2ccccc21,-16%,12%,4%,-25%,-11%,10µM*
O=C(C1CCN(S(=O)(=O)c2cccnc2)CC1)N1CCN(c2ccccc2Cl)CC1,x,2%,-5%,u,-18%,-3%
S=C(N/N=C/c1ccc2ncccc2c1)Nc1cccnc1,x,x,0%,14µM*,x,x
CC(=O)c1cccc(NCC(=O)Nc2cc(S(=O)(=O)N3CCCCC3)ccc2C)c1,-20%,-13%,11µM*,0%,-16%,-16%
COc1ccc(N2CCN(C(CNC(=O)C(=O)NCc3ccc(C)cc3)c3cccnc3)CC2)cc1 (stereo not given),u,-2%[46.1 µM],x,u,-24%,x
CC(=O)Nc1ccc(S(=O)(=O)N(C)CC(=O)OCC(=O)NNC(=O)c2ccccc2F)cc1,-15%,-3%,13%,4.5µM*,-5%,-4%
Nn1cnnc1N/N=C/c1ccc(Cl)c([N+](=O)[O-])c1,u,-20%[46.1 µM],9%,-14%,u,u
Cc1ccc(C(=O)c2c(C)oc3c2C(=O)C(=O)c2ccccc2-3)cc1,x,7.1µM*,7.1µM*,u,u,7.9µM*
COc1ccc(-c2nc(Cc3ccc(Cl)cc3)no2)cc1OC,x,4µM*,u,-6%,-20%,-22%
COc1cc2ccccc2cc1C(=O)Nc1ccccc1Cl,x,x,u,-8%,x,x
O=C1NC(=O)N(Cc2ccccc2Cl)C(=O)/C1=C/c1cccs1,-15%,x,38%,22µM*,u,x
Cc1cccc(C(=O)NCC(=O)OCC(=O)c2ccc(Cl)s2)c1,-3%,18%[46.1 µM],14%,-5%,-12%,8%[46.1 µM]
NS(=O)(=O)c1ccc(N=Nc2c(-c3ccccc3)[nH]n(-c3nc(-c4ccccc4)cs3)c2=O)cc1,i,u,6.3µM*,-20%,-18%,22µM*
CN(c1ccccc1)S(=O)(=O)c1cccc(NC(=O)CCNC(=O)c2ccc(Cl)cc2)c1,-18%,u,u,32µM*,u,-31%
COc1cc(-c2nnc(CSc3nnc(Nc4ccc(Oc5ccccc5)cc4)s3)o2)cc(OC)c1OC,u,u,5.6µM*,-11%,-26%,u

# Screening data deposited in PubChem BioAssay by National Center for Advancing Translational Sciences (NCATS).
